# Measurements taken from PubChem BioAssay (NCATS).
# Several values for one entry are separate records, joined by “and”; a condition that tells them apart may be missing. Equal entries are not always repeated. Inconclusive results are not listed. Entries that show only a call come without a potency. Activity calls are given as the source filed them. Unless noted, no rule for the calls is given here.
# Experiments:
# [1] = biological target: Androgen receptor (Homo sapiens) (UniProt P10275); experiment: qHTS assay for small molecule agonists of androgen receptor signaling (AID 588515; active = well fitted curve in the direction sought with a large enough effect in the signal ratio, with a control signal flat; the % refers to the signal ratio); conditions: AR-UAS-bla HEK293, beta-lactamase ratio, agonist 16 h; stronger effect = higher value
# Sequence of Androgen receptor (Homo sapiens) (P10275 whole entry, looked up): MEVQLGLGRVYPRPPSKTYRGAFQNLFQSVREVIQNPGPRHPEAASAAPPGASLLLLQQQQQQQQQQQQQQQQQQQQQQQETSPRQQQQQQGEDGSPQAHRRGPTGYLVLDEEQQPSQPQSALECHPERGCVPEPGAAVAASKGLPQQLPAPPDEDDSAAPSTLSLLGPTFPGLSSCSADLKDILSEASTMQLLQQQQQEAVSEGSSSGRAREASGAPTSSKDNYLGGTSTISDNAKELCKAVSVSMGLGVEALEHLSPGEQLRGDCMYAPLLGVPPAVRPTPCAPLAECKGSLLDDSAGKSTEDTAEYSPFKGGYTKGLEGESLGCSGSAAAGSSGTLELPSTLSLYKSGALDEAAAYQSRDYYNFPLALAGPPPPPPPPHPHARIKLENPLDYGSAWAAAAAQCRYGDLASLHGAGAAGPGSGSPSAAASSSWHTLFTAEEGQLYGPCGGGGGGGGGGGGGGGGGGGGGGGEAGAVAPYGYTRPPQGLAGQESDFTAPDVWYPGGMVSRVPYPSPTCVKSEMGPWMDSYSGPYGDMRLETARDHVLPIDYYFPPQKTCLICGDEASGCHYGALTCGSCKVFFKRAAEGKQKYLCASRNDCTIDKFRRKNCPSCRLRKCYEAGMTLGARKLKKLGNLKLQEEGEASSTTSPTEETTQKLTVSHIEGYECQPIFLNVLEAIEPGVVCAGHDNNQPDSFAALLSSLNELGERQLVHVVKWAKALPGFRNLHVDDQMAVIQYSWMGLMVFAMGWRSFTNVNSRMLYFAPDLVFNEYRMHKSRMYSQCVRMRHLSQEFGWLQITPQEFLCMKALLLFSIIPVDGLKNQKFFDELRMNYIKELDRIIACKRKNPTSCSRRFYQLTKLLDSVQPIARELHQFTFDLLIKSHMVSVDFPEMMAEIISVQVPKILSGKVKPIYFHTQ
# Summary of the method: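 Stimulation of an AR-responsive β-lactamase reporter in GripTite HEK293 cells was measured after 16 h compound exposure at 37 °C, via CCF4 fluorescence after 2 h RT. EC50 from Hill fits, normalized to R1881 at 30 nM.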
# [2] = biological target: Androgen receptor (Homo sapiens) (UniProt P10275); experiment: qHTS assay for small molecule antagonists of androgen receptor signaling (AID 588516; active = well fitted curve in the direction sought with a large enough effect in the signal ratio, with a control signal flat, not every such curve was filed as active; the % refers to the signal ratio); conditions: AR-UAS-bla HEK293, beta-lactamase ratio, antagonist mode, 16 h; series mostly up to 76.8 µM
# Summary of the method: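 AR-UAS-bla-GripTite HEK 293 cells (2000/well, 5 h at 37 C) received compound titrations, then R1881 at 10 nM final; after 16 h at 37 C, CCF4 dye 2 h RT, beta-lactamase fluorescence read; IC50 from Hill fits.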
# [3] = biological target: Glucocorticoid receptor (Homo sapiens) (UniProt P04150); experiment: qHTS assay for small molecule agonists of glucocorticoid receptor signaling (AID 588532; active = well fitted curve in the direction sought with a large enough effect in the signal ratio, with a control signal flat; the % refers to the signal ratio); conditions: HeLa MMTV-bla, beta-lactamase ratio, agonist, 18 h; activation: stronger effect = higher value, percent of dexamethasone control, DMSO zero
# Sequence of Glucocorticoid receptor (Homo sapiens) (P04150 whole entry, looked up): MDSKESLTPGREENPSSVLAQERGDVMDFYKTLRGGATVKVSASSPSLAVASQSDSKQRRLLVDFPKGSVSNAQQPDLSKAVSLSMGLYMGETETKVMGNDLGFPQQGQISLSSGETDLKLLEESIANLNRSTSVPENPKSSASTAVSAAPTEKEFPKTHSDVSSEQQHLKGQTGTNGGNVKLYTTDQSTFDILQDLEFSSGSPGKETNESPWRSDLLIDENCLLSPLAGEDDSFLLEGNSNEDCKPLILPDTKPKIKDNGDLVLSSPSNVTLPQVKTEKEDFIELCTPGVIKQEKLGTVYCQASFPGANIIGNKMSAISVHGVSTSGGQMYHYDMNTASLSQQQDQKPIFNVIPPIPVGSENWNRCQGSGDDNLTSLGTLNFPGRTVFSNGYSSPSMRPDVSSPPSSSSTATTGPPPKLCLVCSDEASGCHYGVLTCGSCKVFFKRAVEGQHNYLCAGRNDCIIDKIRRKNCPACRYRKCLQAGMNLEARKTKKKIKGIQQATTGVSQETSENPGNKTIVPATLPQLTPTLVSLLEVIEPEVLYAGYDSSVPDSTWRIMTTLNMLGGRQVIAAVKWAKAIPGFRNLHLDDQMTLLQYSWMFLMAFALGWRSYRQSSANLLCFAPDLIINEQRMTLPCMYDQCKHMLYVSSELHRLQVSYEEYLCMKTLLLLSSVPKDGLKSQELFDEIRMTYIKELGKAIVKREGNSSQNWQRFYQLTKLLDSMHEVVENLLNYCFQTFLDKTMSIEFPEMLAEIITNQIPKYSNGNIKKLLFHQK
# Summary of the method: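 Stimulation of a glucocorticoid response element-driven beta-lactamase gene was measured in HeLa cells. Responses were scaled between DMSO basal and 0.1 uM dexamethasone, then fitted for half-maximal stimulation.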
# [4] = biological target: Glucocorticoid receptor (Homo sapiens) (UniProt P04150); experiment: qHTS assay for small molecule antagonists of glucocorticoid receptor signaling (AID 588533; active = well fitted inhibition curve with a large enough effect in the signal ratio, with a control signal flat, not every such curve was filed as active; the % refers to the signal ratio;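 also: cells stimulated with 2 nM dexamethasone as agonist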); conditions: HeLa MMTV-bla, GRE beta-lactamase ratio, antagonist mode, 18 h; series mostly up to 76.8 µM
# Summary of the method: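 Antagonist-mode qHTS: compound titrations added to GRE-bla HeLa cells, then dexamethasone 2 nM final; 18 h, 37 C. CCF4 FRET fluorescence normalized to dexamethasone and DMSO; IC50 from Hill fit.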
# [5] = biological target: Peroxisome proliferator-activated receptor gamma (Homo sapiens) (UniProt P37231); experiment: qHTS assay for small molecule agonists of peroxisome proliferator-activated receptor gamma signaling (AID 588536; active = well fitted curve in the direction sought with a large enough effect in the signal ratio, with a control signal flat, not every such curve was filed as active; the % refers to the signal ratio); conditions: HEK293 PPARg-UAS-bla, beta-lactamase ratio, 16 h; series mostly up to 76.7 µM
# Sequence of Peroxisome proliferator-activated receptor gamma (Homo sapiens) (P37231 whole entry, looked up): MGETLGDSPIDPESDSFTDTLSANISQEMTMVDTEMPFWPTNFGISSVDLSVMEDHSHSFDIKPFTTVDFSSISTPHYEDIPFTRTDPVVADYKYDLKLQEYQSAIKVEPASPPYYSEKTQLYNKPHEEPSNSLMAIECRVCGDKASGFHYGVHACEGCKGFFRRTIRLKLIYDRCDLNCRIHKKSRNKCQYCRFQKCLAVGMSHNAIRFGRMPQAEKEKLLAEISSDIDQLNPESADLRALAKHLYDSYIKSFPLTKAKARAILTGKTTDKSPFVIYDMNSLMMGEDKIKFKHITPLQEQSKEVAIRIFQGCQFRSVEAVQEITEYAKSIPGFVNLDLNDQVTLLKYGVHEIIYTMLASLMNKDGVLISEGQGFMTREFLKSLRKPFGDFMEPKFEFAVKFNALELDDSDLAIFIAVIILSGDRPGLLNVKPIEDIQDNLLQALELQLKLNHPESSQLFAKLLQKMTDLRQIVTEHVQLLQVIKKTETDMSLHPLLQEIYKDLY
# Summary of the method: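 Using GeneBLAzer HEK293 cells, response was quantified by CCF4 fluorescence and normalized between basal DMSO (0%) and rosiglitazone 2 uM (100%); curves yielded half-maximal stimulation concentration and efficacy.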
# [6] = biological target: Peroxisome proliferator-activated receptor gamma (Homo sapiens) (UniProt P37231); experiment: qHTS assay for small molecule antagonists of peroxisome proliferator-activated receptor gamma signaling (AID 588537; active = well fitted inhibition curve with a large enough effect in the signal ratio, with a control signal flat, not every such curve was filed as active; the % refers to the signal ratio;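 also: reporter cells co-stimulated with 50 nM rosiglitazone agonist during compound treatment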); conditions: HEK293 PPARg-UAS-bla, beta-lactamase ratio, antagonist mode; series mostly up to 76.8 µM
# Summary of the method: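 HEK293 cells, PPAR-gamma-UAS-bla, 3000/well. Pre-incubation 6-6.5 h, 37 C. Compound titration with rosiglitazone 50 nM final, 16 h. CCF4 dye, 2 h RT, dual-emission fluorescence.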
# [7] = qHTS assay for small molecule agonists of retinoid X receptor alpha signaling (AID 588544); conditions: HEK293T RXRa-UAS-bla, beta-lactamase reporter, 18 h; 530 nm emission
# [8] = biological target: Thyroid hormone receptor beta (Homo sapiens) (UniProt P10828); experiment: qHTS assay for small molecule antagonists of thyroid hormone receptor beta signaling (AID 588547; active = well fitted inhibition curve with a large enough effect in the signal ratio, with a control signal flat, not every such curve was filed as active; the % refers to the signal ratio;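 also: cells stimulated with 0.4 nM T3 agonist during compound exposure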); conditions: TR-UAS-bla HEK293, beta-lactamase ratio, antagonist mode, 18 h
# Sequence of Thyroid hormone receptor beta (Homo sapiens) (P10828 whole entry, looked up): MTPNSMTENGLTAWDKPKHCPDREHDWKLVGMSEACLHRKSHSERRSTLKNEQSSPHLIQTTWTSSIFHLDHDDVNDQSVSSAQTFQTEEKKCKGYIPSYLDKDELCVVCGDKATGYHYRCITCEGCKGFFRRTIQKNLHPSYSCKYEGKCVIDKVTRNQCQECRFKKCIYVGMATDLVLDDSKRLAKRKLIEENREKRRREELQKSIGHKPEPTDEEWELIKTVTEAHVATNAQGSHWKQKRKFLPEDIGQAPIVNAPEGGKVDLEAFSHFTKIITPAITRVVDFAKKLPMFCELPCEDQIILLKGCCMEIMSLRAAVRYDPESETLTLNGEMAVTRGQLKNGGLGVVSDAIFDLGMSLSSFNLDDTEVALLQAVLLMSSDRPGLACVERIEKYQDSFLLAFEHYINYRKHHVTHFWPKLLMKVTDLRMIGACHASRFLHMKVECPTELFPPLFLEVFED
# Summary of the method: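 TR-UAS-bla GripTite HEK293 cells in 2% charcoal/dextran FBS medium were preincubated 4 h at 37 C, given compound (0.59 nM to 92 uM) plus 0.4 nM T3 (final) for 18 h, then CCF4 for 2 h at RT; Hill fit gave IC50.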
# [9] = qHTS assay for small molecule activators of the human pregnane X receptor (PXR) signaling pathway (AID 720659); conditions: DPX-2 HepG2 CYP3A4-luciferase, 24 h; series mostly up to 92.3 µM
# [10] = qHTS assay for small molecule agonists of the antioxidant response element (ARE) signaling pathway (AID 651741; active = well fitted activation curve with a large enough effect in the signal ratio; the % refers to the signal ratio; also: potency is read from the fitted curve at half-maximal effect); conditions: HepG2 ARE-bla reporter, beta-lactamase FRET ratio, 16 h; series mostly up to 96 µM
# Summary of the method: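 Beta-lactamase reporter expression driven by the antioxidant response element in HepG2 cells was detected by fluorescence with LiveBLAzer B/G FRET substrate (2 h, room temperature) following 16 h compound treatment at 37 C.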
# [11] = qHTS assay for small molecule disruptors of the mitochondrial membrane potential - 1 hr assay (AID 651754; calls by dose curve; also: potency is read from the fitted curve at half-maximal effect; nearly all actives have a fitted effect of over 35% in size); conditions: series mostly up to 92.2 µM
# Summary of the method: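 Read-out: dye fluorescence at 490 nm ex/535 nm em (monomers) and 540 nm ex/590 nm em (aggregates) in HepG2 cells. Compound exposure 1 hr at 37C, followed by 30 min dye loading.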
structure (smiles),measurement,setting,value
Nc1c(Cl)c(F)nc(OCC(=O)O)c1Cl,activation,[1],0.917% (inactive)
same,Potency,[2],inactive
same,activation,[3],-4.31% (inactive)
same,Potency,[4],inactive
same,Potency,[5],inactive
same,Potency,[6],inactive
same,max response,[7],5.84%
same,activity change % (negative = inhibition),[8],11.1% (inactive)
same,outcome,[9],inactive
CC(C)N1C(=O)N(c2ccccc2)CSC1=NC(C)(C)C,activation,[1],-16.2% (inactive) and -14% (inactive)
same,activation,[3],-1.49% (inactive) and -3.83% (inactive)
same,Potency,[6],inactive
same,max response,[7],15.4% and 12.1%
same,Potency,[10],68.6 µM (active) and 61.1 µM (active)
CCOc1cc(C(C)(C)C)ccc1C1COC(c2c(F)cccc2F)=N1 (configuration not stated),activation,[1],-19.9% (inactive)
same,activity change % (negative = inhibition),[8],-28.7% (inactive)
same,Potency,[10],12.2 µM (active)
c1ccc2c(c1)[nH]c1ccccc12,activation,[1],0.372% (inactive)
same,Potency,[11],59.6 µM (active)
C[C@H]1[C@H](c2ccc(Cl)cc2)SC(=O)N1C(=O)NC1CCCCC1,activation,[1],-15.6% (inactive)
same,activation,[3],-1.81% (inactive)
same,Potency,[4],inactive
same,Potency,[10],54.5 µM (active)
CCSCCSP(=O)(OC)OC,activation,[1],-9.34% (inactive)
same,Potency,[2],inactive
same,Potency,[4],inactive
same,Potency,[5],inactive
same,Potency,[6],inactive
same,max response,[7],1.71%
same,activity change % (negative = inhibition),[8],4.21% (inactive)
same,Potency,[10],54.5 µM (active)
same,outcome,[9],inactive
COc1nn(C(=O)NS(=O)(=O)c2ccccc2OC(F)(F)F)c(=O)n1C,Potency,[4],inactive
same,Potency,[5],inactive
same,Potency,[6],inactive
same,max response,[7],-2.96%
same,activity change % (negative = inhibition),[8],8.96% (inactive)
same,Potency,[10],inactive
same,outcome,[9],inactive
Cc1nc(N(C)C)nc(OC(=O)N(C)C)c1C,Potency,[4],inactive
same,Potency,[5],inactive
same,Potency,[6],inactive
same,max response,[7],0.351%
same,Potency,[10],inactive
same,outcome,[9],inactive
CCN(CC)C(=O)SCc1ccc(Cl)cc1,activation,[3],-4.08% (inactive)
same,Potency,[4],inactive
same,Potency,[5],inactive
same,Potency,[6],inactive
same,max response,[7],0.303%
same,activity change % (negative = inhibition),[8],12% (inactive)
CCNc1nc(NC(C)C)nc(OC)n1,Potency,[4],inactive
same,Potency,[5],inactive
same,max response,[7],-5.81%
same,Potency,[10],inactive
same,outcome,[9],inactive
Cc1cc(C2CC2)nc(Nc2ccccc2)n1,Potency,[5],inactive
same,Potency,[6],inactive
same,max response,[7],7.71%
same,activity change % (negative = inhibition),[8],-20% (inactive)
same,Potency,[10],54.5 µM (active)
N#Cc1cc(Br)c(O)c(Br)c1,activation,[3],4.63% (inactive)
same,Potency,[4],inactive
same,Potency,[5],inactive
same,max response,[7],-9.28%
same,activity change % (negative = inhibition),[8],6.22% (inactive)
same,Potency,[10],61.1 µM (active)
same,outcome,[9],inactive
CCCOCC(=Nc1ccc(Cl)cc1C(F)(F)F)n1ccnc1,activation,[3],-3.28% (inactive)
same,Potency,[4],inactive
same,max response,[7],-2.58%
same,Potency,[10],19.3 µM (active)
CCc1cc(C)cc(CC)c1-c1c(OC(=O)C(C)(C)C)n2n(c1=O)CCOCC2,activation,[3],-0.342% (inactive)
same,Potency,[4],inactive
same,Potency,[5],inactive
same,Potency,[6],inactive
same,max response,[7],-12.9%
same,activity change % (negative = inhibition),[8],-5.07% (inactive)
CC(O)CN(CC(C)O)CC(C)O (configuration not stated),activation,[3],4.4% (inactive)
same,Potency,[4],inactive
same,Potency,[10],54.5 µM (active)
same,outcome,[9],inactive
CCCCCCCCCCCC#N,Potency,[4],inactive
same,Potency,[5],inactive
same,Potency,[6],inactive
same,activity change % (negative = inhibition),[8],16.2% (inactive)
same,Potency,[10],inactive
same,outcome,[9],inactive
CC(C)COP(=O)(OCC(C)C)OCC(C)C,Potency,[4],inactive
same,Potency,[5],inactive
same,Potency,[6],inactive
same,max response,[7],-15.8%
same,activity change % (negative = inhibition),[8],-6.4% (inactive)
same,outcome,[9],inactive
CCC[CH2][Sn]([CH2]CCC)([CH2]CCC)[CH2]CCC,activation,[3],-2.61% (inactive)
same,Potency,[4],inactive
same,Potency,[6],inactive
same,activity change % (negative = inhibition),[8],-9.45% (inactive)
same,Potency,[10],inactive
same,outcome,[9],inactive
O=[N+]([O-])c1ccc(Nc2ccccc2)cc1,activation,[3],-0.43% (inactive)
same,Potency,[4],inactive
same,activity change % (negative = inhibition),[8],-15.7% (inactive)
same,Potency,[10],48.6 µM (active)
C[Si](Cn1cncn1)(c1ccc(F)cc1)c1ccc(F)cc1,Potency,[6],inactive
COc1cccc(C(=O)NN(C(=O)c2cc(C)cc(C)c2)C(C)(C)C)c1C,Potency,[5],inactive
same,Potency,[6],inactive
same,max response,[7],-2.17%
CS(=O)(=O)NC(=O)c1cc(Oc2ccc(C(F)(F)F)cc2Cl)ccc1[N+](=O)[O-],Potency,[5],inactive
same,activity change % (negative = inhibition),[8],-8.1% (inactive)
same,outcome,[9],inactive
Brc1ccc(Br)cc1,activation,[3],1.41% (inactive)
same,Potency,[4],inactive
same,Potency,[5],inactive
same,Potency,[6],inactive
same,max response,[7],0.756%
same,outcome,[9],inactive
CCC(C)(c1ccc(O)cc1)c1ccc(O)cc1,Potency,[5],inactive
same,Potency,[6],inactive
same,max response,[7],3.09%
same,activity change % (negative = inhibition),[8],5.47% (inactive)
same,Potency,[10],54.5 µM (active)
CCOP(=O)(OCC)Oc1cc(C)nc(C(C)C)n1,activation,[3],20.3% (inactive)
same,Potency,[6],inactive
same,outcome,[9],inactive
CCCSP(=O)(OCC)Oc1ccc(Br)cc1Cl (configuration not stated),Potency,[5],inactive
same,max response,[7],0.651%
same,activity change % (negative = inhibition),[8],3.3% (inactive)
same,outcome,[9],inactive
CCCCOCN(C(=O)CCl)c1c(CC)cccc1CC,activation,[3],-1.18% (inactive)
same,activity change % (negative = inhibition),[8],-14.9% (inactive)
same,Potency,[10],24.3 µM (active)
CC1(C)[C@H](C(=O)O[C@H](C#N)c2cccc(Oc3ccccc3)c2)[C@@H]1/C=C(\Cl)C(F)(F)F,activation,[3],16% (inactive)
same,Potency,[4],inactive
same,max response,[7],9.43%
same,activity change % (negative = inhibition),[8],3.81% (inactive)
same,Potency,[10],54.5 µM (active)
